Measurements as given in PubChem BioAssay AID1159580 (chemical genetic matrix, 2015).
“And” between values parts separate entries of the source, which are not always exact repeats. Equal entries are not always repeated. The campaign covered roughly 5,500 compounds. About 2,000 (36%) were called active. Inconclusive results (about 18%) are left out. This is one part of the list. Unmarked numbers belong to inactive results. No stated cut-off is given here; in the data, active means normalized growth mostly below about 0.91 (no sharp cut-off); inconclusive means no clear call, values can overlap the other calls; inactive means mostly above about 0.92.

Test: chemical genetic growth profiling, strain panel (AID 1159580);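 further: tested at 20 µM; growth read once vehicle control cultures reached saturation at 30 °C; 1 = growth at the plate median or of vehicle wells; lower values mean less growth of the strain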
Conditions: growth OD

Structure (SMILES): NCCc1cnc[nH]1
- normalized growth (S. cerevisiae deletion strains, locus YJR066W, strain TOR1, hits give low values): 0.985
- normalized growth (S. cerevisiae deletion strains, locus YJR075W, strain HOC1, hits give low values): 1.01
- normalized growth (S. cerevisiae deletion strains, locus YKL009W, strain mrt4, hits give low values): 1.01
- normalized growth (S. cerevisiae deletion strains, locus YKL068W, hits give low values): 1.01
- normalized growth (S. cerevisiae deletion strains, locus YKL085W, strain MDH1 (second series), hits give low values): 1.01
- normalized growth (S. cerevisiae deletion strains, locus YKL085W, strain MDH1, hits give low values): 1.01
- normalized growth (S. cerevisiae deletion strains, locus YKL160W, strain elf1, hits give low values): 1.02
- normalized growth (S. cerevisiae deletion strains, locus YKL190W, strain CNB1, hits give low values): 0.978
- normalized growth (S. cerevisiae deletion strains, locus YKR001C, strain vps1, hits give low values): 1.01
- normalized growth (S. cerevisiae deletion strains, locus YKR026C, strain gcn3, hits give low values): 1.02
- normalized growth (S. cerevisiae deletion strains, locus YKR091W, strain srl3, hits give low values): 1.02
- normalized growth (S. cerevisiae deletion strains, locus YLL001W, strain dnm1, hits give low values): 1.02
- normalized growth (S. cerevisiae deletion strains, locus YLL026W, hits give low values): 1.02
- normalized growth (S. cerevisiae deletion strains, locus YLL041C, strain sdh2, hits give low values): 1.02
- normalized growth (S. cerevisiae deletion strains, locus YLR027C, strain aat2, hits give low values): 1.01
- normalized growth (S. cerevisiae deletion strains, locus YLR039C, strain RIC1, hits give low values): 1.05
- normalized growth (S. cerevisiae deletion strains, locus YLR058C, strain SHM2, hits give low values): 1.01
- normalized growth (S. cerevisiae deletion strains, locus YLR102C, strain apc9, hits give low values): 1.02
- normalized growth (S. cerevisiae deletion strains, locus YLR113W, strain HOG1, hits give low values): 0.985
- normalized growth (S. cerevisiae deletion strains, locus YLR221C, strain rsa3, hits give low values): 1.05
- normalized growth (S. cerevisiae deletion strains, locus YLR258W, strain gsy2, hits give low values): 1.02
- normalized growth (S. cerevisiae deletion strains, locus YLR262C, strain YPT6 (second series), hits give low values): 1.06
- normalized growth (S. cerevisiae deletion strains, locus YLR262C, strain YPT6, hits give low values): 1
- normalized growth (S. cerevisiae deletion strains, locus YLR268W, strain sec22, hits give low values): 1.02
- normalized growth (S. cerevisiae deletion strains, locus YLR320W, strain mms22, hits give low values): 1.04
- normalized growth (S. cerevisiae deletion strains, locus YLR330W, strain CHS5, hits give low values): 1.01
- normalized growth (S. cerevisiae deletion strains, locus YLR342W, strain FKS1 (second series), hits give low values): 0.997
- normalized growth (S. cerevisiae deletion strains, locus YLR342W, strain FKS1, hits give low values): 1.02
- normalized growth (S. cerevisiae deletion strains, locus YLR357W, strain rsc2, hits give low values): 1
- normalized growth (S. cerevisiae deletion strains, locus YLR370C, strain arc18, hits give low values): 1.01
- normalized growth (S. cerevisiae deletion strains, locus YLR371W, strain rom2, hits give low values): 1
- normalized growth (S. cerevisiae deletion strains, locus YLR384C, strain iki3, hits give low values): 1.02
- normalized growth (S. cerevisiae deletion strains, locus YLR418C, strain cdc73, hits give low values): 1.04
- normalized growth (S. cerevisiae deletion strains, locus YML016C, strain PPZ1, hits give low values): 1.01
- normalized growth (S. cerevisiae deletion strains, locus YML032C, strain rad52, hits give low values): 1.01
- normalized growth (S. cerevisiae deletion strains, locus YML120C, strain ndi1, hits give low values): 1.02
- normalized growth (S. cerevisiae deletion strains, locus YML124C, strain tub3, hits give low values): 1.01
- normalized growth (S. cerevisiae deletion strains, locus YMR058W, strain fet3, hits give low values): 1.02
- normalized growth (S. cerevisiae deletion strains, locus YMR078C, strain ctf18, hits give low values): 1.02
- normalized growth (S. cerevisiae deletion strains, locus YMR125W, strain sto1, hits give low values): 1.02
- normalized growth (S. cerevisiae deletion strains, locus YMR129W, hits give low values): 1.02
- normalized growth (S. cerevisiae deletion strains, locus YMR205C, strain PFK2, hits give low values): 1.04
- normalized growth (S. cerevisiae deletion strains, locus YMR223W, strain ubp8, hits give low values): 1.03
- normalized growth (S. cerevisiae deletion strains, locus YMR231W, strain pep5, hits give low values): 1.01
- normalized growth (S. cerevisiae deletion strains, locus YMR307W, strain GAS1, hits give low values): 0.923 and 0.999
- normalized growth (S. cerevisiae deletion strains, locus YNL067W, strain RPL9B, hits give low values): 0.995
- normalized growth (S. cerevisiae deletion strains, locus YNL071W, strain lat1, hits give low values): 1.02
- normalized growth (S. cerevisiae deletion strains, locus YNL128W, strain TEP1, hits give low values): 1
- normalized growth (S. cerevisiae deletion strains, locus YNL153C, strain GIM3, hits give low values): 0.778 (active)
- normalized growth (S. cerevisiae deletion strains, locus YNL175C, strain NOP13, hits give low values): 0.381 (active)
- normalized growth (S. cerevisiae deletion strains, locus YNL183C, strain NPR1, hits give low values): 0.962
- normalized growth (S. cerevisiae deletion strains, locus YNL197C, strain WHI3, hits give low values): 0.662 (active)
- normalized growth (S. cerevisiae deletion strains, locus YNL209W, strain ssb2, hits give low values): 1.02
- normalized growth (S. cerevisiae deletion strains, locus YNL233W, strain BNI4, hits give low values): 1.01
- normalized growth (S. cerevisiae deletion strains, locus YNL248C, strain rpa49, hits give low values): 1.02
- normalized growth (S. cerevisiae deletion strains, locus YNL250W, strain rad50, hits give low values): 1.05
- normalized growth (S. cerevisiae deletion strains, locus YNL271C, strain bni1, hits give low values): 1.03
- normalized growth (S. cerevisiae deletion strains, locus YNL298W, strain CLA4, hits give low values): 1.02
- normalized growth (S. cerevisiae deletion strains, locus YNL307C, strain MCK1, hits give low values): 1.02
- normalized growth (S. cerevisiae deletion strains, locus YNL322C, strain KRE1 (second series), hits give low values): 1.03
- normalized growth (S. cerevisiae deletion strains, locus YNR049C, strain mso1, hits give low values): 1.04
- normalized growth (S. cerevisiae deletion strains, locus YNR052C, strain pop2, hits give low values): 1.01
- normalized growth (S. cerevisiae deletion strains, locus YOL012C, strain htz1): 1.37
- normalized growth (S. cerevisiae deletion strains, locus YOL147C, strain pex11, hits give low values): 1.02
- normalized growth (S. cerevisiae deletion strains, locus YOR001W, strain rrp6, hits give low values): 1.01
- normalized growth (S. cerevisiae deletion strains, locus YOR061W, strain CKA2, hits give low values): 1.01
- normalized growth (S. cerevisiae deletion strains, locus YOR069W, strain VPS5, hits give low values): 1
- normalized growth (S. cerevisiae deletion strains, locus YOR070C, strain gyp1, hits give low values): 1.02
- normalized growth (S. cerevisiae deletion strains, locus YOR080W, strain dia2, hits give low values): 1.01
- normalized growth (S. cerevisiae deletion strains, locus YOR083W, strain WHI5 (second series), hits give low values): 0.582 (active)
- normalized growth (S. cerevisiae deletion strains, locus YOR083W, strain WHI5, hits give low values): 1.03
- normalized growth (S. cerevisiae deletion strains, locus YOR106W, strain vam3, hits give low values): 1
- normalized growth (S. cerevisiae deletion strains, locus YOR136W, strain idh2, hits give low values): 1.02
- normalized growth (S. cerevisiae deletion strains, locus YOR144C, strain elg1, hits give low values): 1.01
- normalized growth (S. cerevisiae deletion strains, locus YOR184W, strain ser1, hits give low values): 1.02
- normalized growth (S. cerevisiae deletion strains, locus YOR231W, strain MKK1, hits give low values): 1
- normalized growth (S. cerevisiae deletion strains, locus YOR265W, strain rbl2, hits give low values): 1.02
- normalized growth (S. cerevisiae deletion strains, locus YOR270C, strain vph1, hits give low values): 1.07
- normalized growth (S. cerevisiae deletion strains, locus YOR290C, strain snf2, hits give low values): 0.969
- normalized growth (S. cerevisiae deletion strains, locus YOR316C, strain cot1, hits give low values): 1.02
- normalized growth (S. cerevisiae deletion strains, locus YPL051W, strain arl3, hits give low values): 1
- normalized growth (S. cerevisiae deletion strains, locus YPL078C, strain atp4, hits give low values): 1.02
- normalized growth (S. cerevisiae deletion strains, locus YPL106C, strain sse1, hits give low values): 1.03
- normalized growth (S. cerevisiae deletion strains, locus YPL240C, strain hsp82, hits give low values): 1.01
- normalized growth (S. cerevisiae deletion strains, locus YPL241C, strain CIN2, hits give low values): 1
- normalized growth (S. cerevisiae deletion strains, locus YPR119W, strain clb2, hits give low values): 1.01
- normalized growth (S. cerevisiae deletion strains, locus YPR141C, strain kar3, hits give low values): 1.01
- normalized growth (S. cerevisiae deletion strains, locus YPR163C, strain tif3, hits give low values): 1.03
- normalized growth (S. cerevisiae deletion strains, locus YPR167C, strain met16, hits give low values): 1.02
- normalized growth (S. cerevisiae deletion strains, strain wtn01, hits give low values): 1.01
- normalized growth (S. cerevisiae strains, strain wild type, hits give low values): 0.988
